# D2 PAM-1: D2 dopamine receptor (human) potentiation. AID 485347. HEK293 T-REx D2, calcium flux, EC20 dopamine potentiation. P14416. potentiation, % at 10 µM. 0.34% of 340,000 active;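 active = potentiation over 3 SD above the plate norm, cut at about 30% in these data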; note: 0% is about no effect
# Target sequence (P14416 whole entry, looked up): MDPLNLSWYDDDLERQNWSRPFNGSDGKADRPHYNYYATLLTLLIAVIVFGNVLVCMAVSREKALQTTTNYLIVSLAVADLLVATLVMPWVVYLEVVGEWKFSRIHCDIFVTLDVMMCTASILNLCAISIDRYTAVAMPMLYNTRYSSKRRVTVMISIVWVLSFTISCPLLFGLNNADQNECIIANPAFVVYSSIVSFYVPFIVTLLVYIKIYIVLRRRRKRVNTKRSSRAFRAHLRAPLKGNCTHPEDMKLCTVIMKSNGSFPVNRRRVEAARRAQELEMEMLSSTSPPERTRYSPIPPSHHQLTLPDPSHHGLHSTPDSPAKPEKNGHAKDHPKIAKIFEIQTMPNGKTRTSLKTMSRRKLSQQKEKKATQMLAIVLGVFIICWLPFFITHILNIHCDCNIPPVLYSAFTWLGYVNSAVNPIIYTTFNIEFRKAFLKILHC
#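 Potentiation of an EC20 dopamine calcium response measured kinetically over 180 s, after a preceding 180 s compound-only read flagging agonists. Cells: inducible Hek293 Trex D2 line, 4000/well, cultured overnight at 30 C before dye loading.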
# D2 antagonist: D2 dopamine receptor (human) antagonism; P14416; HEK293 TREx D2 cells, calcium flux, dopamine EC80; inhibition, % at 10 µM; 2% of 340,000 active; in the data active = inhibition above about 30%; inactive = below that, where a call was filed; note: 0% is about no effect
#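 Tetracycline-induced HEK293 T-REx cells expressing D2 force-coupled to calcium signalling were dye-loaded, exposed to compound for 180 s, then challenged with an EC80 of dopamine; calcium flux was followed kinetically for a further 180 s.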
# D2 PAM-2: potentiates the human D2 dopamine receptor allosterically. 0.23% of 360,000 active. P14416. potentiation, % (concentration not given with the values). AID 624464. DiscoveRx D2 beta-arrestin cells, luminescence, 90 min; 100% = 57 uM dopamine signal; in the data active = potentiation above about 50%
#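 PathHunter beta-arrestin assay in DiscoveRx D2 cells. Compounds were added with an EC20 of dopamine (50 nM final) for 90 min at 37 deg C. Luminescence was read 1 h after detection reagent, with 57 uM dopamine as the EC100 control.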
# D2 ag-1: D2 dopamine receptor (human) agonism; HEK293 T-REx D2 cells, calcium flux agonist mode; activation, % at 2 µM; AID 485358; 0.53% of 340,000 active;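 active = activation over 3 SD above normal in the single-dose calcium agonist read, cut at about 30% in these data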; note: 0% is about no effect
#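 Agonism is scored from calcium flux in a force-coupled, inducible HEK293 cell line expressing D2, read kinetically for 180 s after compound addition against dopamine controls.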
# D2 ag-2: human D2 receptor agonism in beta-arrestin assay; DiscoveRx PathHunter D2 beta-arrestin, luminescence, 90 min; 100% = 57 uM dopamine signal; activation, % (concentration not given with the values); P14416; 0.084% of 360,000 active; in the data active = activation above about 40%
#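 Agonist mode: compounds alone added to overnight-plated D2 PathHunter cells for 90 min at 37 C, with 57 uM final dopamine (EC100) defining full response. Beta-arrestin recruitment detected by chemiluminescent reagent, read after 1 h at ambient temperature.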
# * = called active by the depositor; · = no result shown. Rows were chosen to be rich in hits. Some 2.4% of all compounds tested hit in one or more screens of this group.
SMILES,D2 PAM-1,D2 antagonist,D2 PAM-2,D2 ag-1,D2 ag-2
COc1cc(/C=C(\NC(=O)c2ccccc2)C(=O)NC(C(=O)O)c2ccccc2)cc(OC)c1OC (stereo unspecified),3,0,-7,5,-4
CC1(C(=O)Nc2ccc(Cl)cc2)Cc2c(-c3ccc4c(c3)OCO4)ccnc2O1 (stereo unspecified),·,·,-5,·,-1
O=C1Cc2ccccc2Sc2c(OCCN3CCCCC3)cccc21,-18,80*,-32,2,-9
CCC1ON(c2ccccc2)C2c3nc4ccccc4n3CC12 (stereo unspecified),15,36*,-8,0,0
CC1CN(Cc2csc(-c3ccc(Cl)cc3)n2)CC(C)O1 (stereo unspecified),-23,37*,-16,-2,-2
N/C(=N\OC(=O)c1cccc(Br)c1)c1ccc([N+](=O)[O-])cc1,-7,1,14,-1,51*
CCC1CCCCN1S(=O)(=O)c1ccc(NC(=O)c2snnc2C)cc1 (stereo unspecified),36*,-8,-3,0,4
CCCCn1c(NC(=O)c2ccccc2)c(C#N)c2nc3ccccc3nc21,0,38*,2,7,0
COc1ccc(-n2nc([N+](=O)[O-])c(=NCCC3=CCCCC3)n2O)cc1,-2,14,74*,0,51*
Cc1ccc(S(=O)(=O)N2CCN(C(=S)NCC3CCCO3)CC2)cc1 (stereo unspecified),-2,-8,-19,0,-5
O=C(Nc1ccc(OC(F)(F)F)cc1)C1CC(=O)N(Cc2ccco2)C1 (stereo unspecified),0,47*,6,-2,-5
NC(c1ccccc1)c1csc(Nc2cc(Oc3ccccc3)ncn2)n1 (stereo unspecified),·,·,-2,·,3
CN1Cc2cccc3c2C(Cc2ccccc2S3)C1 (stereo unspecified),-25,48*,-34,1,-2
CCOc1ccc(N2CC(C(=O)Nc3ccc(S(=O)(=O)Nc4nccs4)cc3)CC2=O)cc1 (stereo unspecified),2,32*,17,1,-2
CN(C)c1ccc(CNn2cnnc2SCc2ccc(F)cc2)cc1,38*,-3,-2,-1,1
CCOC(=O)c1ccc(NC(=O)c2cn(-c3ccccc3)nc2-c2ccc(OC)c(OC)c2)cc1,-3,·,·,-1,·
Cn1cccc1-c1cc(C(=O)N/N=C/c2cc(Br)ccc2O)[nH]n1,·,·,-30,·,7
Cc1ccc(C(=O)Nc2cccc(C(=O)N/N=C/c3ccc(F)cc3)c2)cc1,-24,31*,-15,-2,2
O=C(CSc1ccc(F)cc1)NNC(=O)c1ccccc1Br,-15,25,-1,0,-5
Cc1cccc(NS(=O)(=O)c2ccc(C)c(C(=O)N(C)C3CCN(C)CC3)c2)c1,·,·,10,·,-5
O=C(C1COc2ccccc2O1)N1CCc2ccccc21 (stereo unspecified),5,35*,26,0,0
Cn1nc(C(F)(F)F)c2cc(C(=O)Nc3ccc(F)cc3F)sc21,11,-5,-20,0,3
CC1CCN(CCOc2ccc(Cl)c(Cl)c2)CC1,-26,84*,-14,6,-4
O=C(N/N=C/c1cccc2ccccc12)c1cc2ccccc2o1,-22,52*,-21,-1,-4
O=C(NC1CCN(Cc2ccccc2)CC1)c1ccccc1OCc1ccccc1Cl,-33,84*,-22,0,-1
SMILES,D2 PAM-1,D2 antagonist,D2 PAM-2,D2 ag-1,D2 ag-2
Cc1sc2ncn(CC(=O)N3CCN(c4ccc(F)cc4)CC3)c(=O)c2c1S(=O)(=O)N1CCCCC1,5,·,·,0,·
O=C(CCc1ccccc1)NNC(=O)Nc1ccccc1,-5,44*,-5,-1,3
CCOC(=O)c1ccccc1NC(=O)c1cc2c(s1)-c1ccccc1SC2,7,·,·,0,·
O=C(NCCc1ccccc1)C1COc2ccccc2O1 (stereo unspecified),-4,-5,-8,0,2
Cc1ccc(C)c(S(=O)(=O)N2CCN(C(=O)c3ccnn3C)CC2)c1,0,-1,5,-1,3
CC(=O)N(C)c1nnc(-c2ccccn2)s1,1,43*,13,-1,-3
COc1ccc(NC(=O)CSc2nnc3ccc(-c4ccccn4)nn23)cc1OC,-10,30*,-18,0,-5
Cn1c(=O)c2sccc2n2c(CCCC(=O)Nc3ccc(F)c(F)c3)nnc12,22,·,·,0,·
CCOC(=O)CN(C(=O)CSc1nnc2c(n1)[nH]c1c(C)cc(C)cc12)c1ccccc1,-22,61*,·,1,·
Cc1cc(Br)ccc1NC(=O)CCNS(=O)(=O)c1cccc2nonc12,-4,·,·,·,·
O=C(O)c1nn(CCOc2cccc(Cl)c2)c(=O)c2ccccc12,1,-4,1,0,-3
Cc1ccc(-c2nn(-c3cccc(F)c3)cc2CN(Cc2nccn2C)C(C)C)o1,-15,3,-18,-1,-4
CCCN(CCO)CCCc1ccccc1,6,-3,-22,0,0
Cc1cnc(C)c(Nc2nc(C(N)Cc3ccc(C(F)(F)F)cc3)cs2)n1 (stereo unspecified),·,·,-10,·,2
Cn1c(CCN2CCCCC2)nc2cc(NS(=O)(=O)c3ccc(F)cc3)ccc21,-18,32*,-46,1,-4
Cc1nnc(SCC(=O)NCCN2C(=O)CSC2=O)n1-c1ccccc1,5,47*,4,0,0
Cc1ccc(NC(=O)CNC(=O)c2ccco2)c(Cl)c1,-3,-1,-4,-1,4
COC(=O)c1ccc(C(=O)OC)c(NC(=O)CN2CCN(c3ccccc3)CC2)c1,7,-35,-16,0,-3
CC(=O)Nc1cccc(NC(=O)CSc2ccc(-c3sc(-c4ccccc4)nc3C)nn2)c1,-4,·,·,0,·
CCc1ccc(-n2nc(C)c3c(C(=O)Nc4cc(C)c(Cl)cc4OC)cc(C)nc32)cc1,1,·,·,1,·
O=Cc1c(-c2ccc(Cl)cc2)oc2ccc(O)cc12,·,·,9,·,4
NC(=O)C1C(c2ccccc2)=C1c1ccccc1,-3,38*,-7,0,-2
CC(NC(=O)c1cccc(S(=O)(=O)N(C)C)c1)C1CC2CCC1C2 (stereo unspecified),3,-13,-8,-2,-2
CCOC(=O)C1(CCc2ccccc2)CCN(Cc2nccn2CC)CC1,4,-6,-23,0,-1
C/C(=N\OCc1cccc(C(=O)O)c1)c1ccc(Cl)cc1,8,56*,0,0,-1
CC1CC(C)CN(CC(O)COC2CC(C)CC(C)(C)C2)C1 (stereo unspecified),·,·,-24,·,-5

# Screening results (PubChem BioAssay)
